The text below walks through data of article PMC8384837, “Expanding the binding specificity for RNA recognition by a PUF domain”.

Assay in all cases: yeast three-hybrid, YBZ-1, SC-Leu-His + 0.5 mM 3-AT, 4 days
What all share (conditions): tags: N-Gal4 AD-HA kept; label: inside an RPR1-promoter hybrid RNA with tandem MS2 sites; ssRNA

One test addresses PUM1 PUF domain R4-LHQ (Homo sapiens, UniProt Q14671 828-1176, N971L). The essentials:
(§1)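 Repeat regions from input (SC-Leu) and selection (SC-Leu-His + 0.5 mM 3-AT) plates were PCR-amplified and Illumina-sequenced after four days of growth. The cells were strain YBZ-1 with a LexA–MS2 coat fusion and a HIS3 reporter, co-expressing Pumilio-1 PUF domain libraries and matching RNA elements from a centromeric plasmid. The interaction score is the log change in variant frequency from input to selection, taken in log2 with a pseudocount of 1 for absent variants.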

In another test the target is PUM1 PUF domain R4-HNS (Homo sapiens, UniProt Q14671 828-1176, N971H;H972N;Q975S). The essentials: as §1
In a further test the target is PUM1 PUF domain R3-VRI (Homo sapiens, UniProt Q14671 828-1176, C935V;Q939I). An outline of the steps: as §1
The target in another test is PUM1 PUF domain R4-RLF (Homo sapiens, UniProt Q14671 828-1176, N971R;H972L;Q975F). The essentials:
as §1

Another test has as its target PUM1 PUF domain R5-NLL (Homo sapiens, UniProt Q14671 828-1176, C1007N;R1008L;Q1011L). The essentials:
as §1

The target in another test is PUM1 PUF domain R5-KTN (Homo sapiens, UniProt Q14671 828-1176, C1007K;R1008T;Q1011N). The essentials:
as §1

The target of another test is PUM1 PUF domain R2-LWF (Homo sapiens, UniProt Q14671 828-1176, N899L;Y900W;Q903F). An outline of the steps: as §1
The target of another test is PUM1 PUF domain R7-IMG (Homo sapiens, UniProt Q14671 828-1176, S1079I;N1080M;E1083G). An outline of the steps:
as §1

In another test the target is PUM1 PUF domain R1-RCL (Homo sapiens, UniProt Q14671 828-1176, S863R;R864C;Q867L). An outline of the steps:
as §1

The next test deals with PUM1 PUF domain R1-KPC (Homo sapiens, UniProt Q14671 828-1176, S863K;R864P;Q867C). The essentials:
as §1

Sequence of PUM1 PUF domain R7-IMG (Q14671 828-1176 S1079I/N1080M/E1083G): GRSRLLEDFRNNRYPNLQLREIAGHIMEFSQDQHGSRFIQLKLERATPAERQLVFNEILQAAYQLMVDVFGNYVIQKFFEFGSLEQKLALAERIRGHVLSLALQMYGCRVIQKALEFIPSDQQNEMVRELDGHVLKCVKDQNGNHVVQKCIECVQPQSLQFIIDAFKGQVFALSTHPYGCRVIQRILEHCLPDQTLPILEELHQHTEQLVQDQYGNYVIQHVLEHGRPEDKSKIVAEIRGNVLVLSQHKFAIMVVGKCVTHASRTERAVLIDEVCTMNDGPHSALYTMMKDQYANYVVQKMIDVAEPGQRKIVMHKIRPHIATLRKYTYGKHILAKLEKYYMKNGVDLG
Sequence of PUM1 PUF domain R5-KTN (Q14671 828-1176 C1007K/R1008T/Q1011N): as the sequence (Q14671 828-1176 S1079I/N1080M/E1083G) above, with C180K, R181T, Q184N, I252S, M253N, G256E counted along it
Sequence of PUM1 PUF domain R5-NLL (Q14671 828-1176 C1007N/R1008L/Q1011L): as the sequence (Q14671 828-1176 S1079I/N1080M/E1083G) above, with C180N, R181L, Q184L, I252S, M253N, G256E counted along it

Regarding “GGCUAGAACUAGUGGAUCCCCCGGCGCCCGGCGGCUCGAGCCCGGGUAAGUGUAUAUAGUCUGCAUGCCGCCGGGCGCCAUGCCUGCAGGUCGACUCUAGAAAACAUG”, the binding signal in the test with PUM1 PUF domain R4-LHQ was 6.92 log2 enrichment (interaction score); with PUM1 PUF domain R4-HNS, 4.08 log2 enrichment (interaction score).

In the case of “GGCUAGAACUAGUGGAUCCCCCGGCGCCCGGCGGCUCGAGCCCGGGUAAGUGUAAAUAGUCUGCAUGCCGCCGGGCGCCAUGCCUGCAGGUCGACUCUAGAAAACAUG”, the binding signal with PUM1 PUF domain R4-HNS was 1.42 log2 enrichment (interaction score); in the test with PUM1 PUF domain R3-VRI, 4.31 log2 enrichment (interaction score); with PUM1 PUF domain R4-RLF, 4.74 log2 enrichment (interaction score).

For “GGCUAGAACUAGUGGAUCCCCCGGCGCCCGGCGGCUCGAGCCCGGGUAAGUGUUAAUAGUCUGCAUGCCGCCGGGCGCCAUGCCUGCAGGUCGACUCUAGAAAACAUG”, the binding signal with PUM1 PUF domain R5-NLL is 2.94 log2 enrichment (interaction score).

As to “GGCUAGAACUAGUGGAUCCCCCGGCGCCCGGCGGCUCGAGCCCGGGUAAGUGUCAAUAGUCUGCAUGCCGCCGGGCGCCAUGCCUGCAGGUCGACUCUAGAAAACAUG”, the binding signal in the test with PUM1 PUF domain R5-KTN was 3.79 log2 enrichment (interaction score).

For “GGCUAGAACUAGUGGAUCCCCCGGCGCCCGGCGGCUCGAGCCCGGGUAAGUGUAAAAAGUCUGCAUGCCGCCGGGCGCCAUGCCUGCAGGUCGACUCUAGAAAACAUG”, in the test with PUM1 PUF domain R2-LWF, the binding signal was 6.96 log2 enrichment (interaction score).

As for “GGCUAGAACUAGUGGAUCCCCCGGCGCCCGGCGGCUCGAGCCCGGGUAAGUGUAAACAGUCUGCAUGCCGCCGGGCGCCAUGCCUGCAGGUCGACUCUAGAAAACAUG”, the binding signal with PUM1 PUF domain R2-LWF is 1.17 log2 enrichment (interaction score).

Turning to “GGCUAGAACUAGUGGAUCCCCCGGCGCCCGGCGGCUCGAGCCCGGGUAAGUUUAAAUAGUCUGCAUGCCGCCGGGCGCCAUGCCUGCAGGUCGACUCUAGAAAACAUG”, in the test with PUM1 PUF domain R7-IMG, the binding signal is 3.68 log2 enrichment (interaction score).

Regarding “GGCUAGAACUAGUGGAUCCCCCGGCGCCCGGCGGCUCGAGCCCGGGUAAGUGUAAUUAGUCUGCAUGCCGCCGGGCGCCAUGCCUGCAGGUCGACUCUAGAAAACAUG”, in the test with PUM1 PUF domain R3-VRI, the binding signal is 0.57 log2 enrichment (interaction score).

Regarding “GGCUAGAACUAGUGGAUCCCCCGGCGCCCGGCGGCUCGAGCCCGGGUAAGUGUAAAUCGUCUGCAUGCCGCCGGGCGCCAUGCCUGCAGGUCGACUCUAGAAAACAUG”, in the test with PUM1 PUF domain R1-RCL, the binding signal was 3.05 log2 enrichment (interaction score).

As to “GGCUAGAACUAGUGGAUCCCCCGGCGCCCGGCGGCUCGAGCCCGGGUAAGUGUAAAUUGUCUGCAUGCCGCCGGGCGCCAUGCCUGCAGGUCGACUCUAGAAAACAUG”, the binding signal with PUM1 PUF domain R1-KPC is 4.34 log2 enrichment (interaction score).
